Here are results for 40 compounds from PubChem BioAssay (EPA / NIEHS).

Inconclusive results are not listed. The source made the active and inactive calls. How the source made its calls: active means hit-call score of the fitted dose curve at least 0.9, where 1 is the maximum; inconclusive means response in the unintended direction; inactive means score below 0.9.

Chain of Cytochrome P450 3A4 (Homo sapiens) (P08684 whole entry, looked up): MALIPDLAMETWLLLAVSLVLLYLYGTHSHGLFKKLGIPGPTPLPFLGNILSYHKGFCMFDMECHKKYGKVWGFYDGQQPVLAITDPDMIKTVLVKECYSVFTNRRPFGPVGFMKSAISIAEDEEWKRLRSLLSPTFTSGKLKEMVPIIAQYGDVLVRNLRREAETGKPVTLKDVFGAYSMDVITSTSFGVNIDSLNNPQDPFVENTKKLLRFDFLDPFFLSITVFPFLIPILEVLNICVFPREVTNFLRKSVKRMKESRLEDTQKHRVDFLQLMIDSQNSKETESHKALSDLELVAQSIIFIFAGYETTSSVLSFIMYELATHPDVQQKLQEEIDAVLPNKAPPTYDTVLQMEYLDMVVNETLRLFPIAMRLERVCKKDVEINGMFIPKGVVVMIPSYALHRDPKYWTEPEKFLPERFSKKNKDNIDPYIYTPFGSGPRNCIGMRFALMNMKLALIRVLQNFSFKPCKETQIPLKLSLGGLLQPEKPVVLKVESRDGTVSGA

Read-out in the assay: Cytochrome P450 3A4 (Homo sapiens) (UniProt P08684)
Briefly: CLD_CYP3A4_6hr: CellzDirect (CLD) Gene Expression Assay for xenobiotic metabolism (CYP3A4) at 6 hours (AID 2283680). The method, then:
CLD_6hr is a cell-based, multiplexed-readout assay that uses hepatocyte, a human liver primary cell, with measurements taken at 6 hours after chemical dosing in a 96-well plate.CLD_CYP3A4_6hr is one of 16 assay component(s) measured or calculated from the CLD_6hr assay. It is designed to make measurements of mRNA induction, a form of inducible reporter, as detected with chemiluminescence signals by Quantitative Nuclease Protection Assay (qNPA) technology.Data from the assay component CLD_CYP3A4_6hr was analyzed at the endpoint, CLD_CYP3A4_6hr, in the positive analysis fitting direction relative to DMSO as the negative control and baseline of activity. Using a type of inducible reporter, gain-of-signal activity can be used to understand changes in the reporter gene as they relate to the gene CYP3A4. Furthermore, this assay endpoint can be referred to as a primary readout. To generalize the intended target to other relatable targets, this assay endpoint is annotated to the cyp intended target family, where subfamily is xenobiotic metabolism.
Human hepatocyte cultures were treated daily for two consecutive days with fresh dosing solutions containing appropriate concentrations of the 320 ToxCast chemicals (chemical identities were blinded to CellzDirect and other ToxCast collaborators), vehicle control (0.2% DMSO), and positive control inducers as summarized in Table 1. Due to the large number of treatment groups and chemicals examined, the ToxCast chemicals were divided into two groups (spanning two independent cultures of hepatocytes from separate donor preparations (Hu778: ToxCast plates 1 and 2; Hu776: ToxCast plates 3 and 4). Each preparation of human hepatocyte cultures was treated with respective vehicle control, medium only control, set of six positive controls/reference chemicals for the five hepatic receptor pathways, and a subset of eight of the ToxCast chemicals (indoxacarb, pyrithiobac-sodium, norflurazon, cyhalofop-butyl, methomyl, thiram, acetochlor, and propiconazole). These replicate data, coupled with internal replicates designed within the blinded ToxCast chemical library, provided additional data to evaluate interindividual differences between hepatocyte preparations and their potential impact on chemical profiles.Cell morphology and integrity were evaluated using phase-contrast microscopy as an indicator of hepatocyte cell health (Tyson & Green, 1987). Cultures for each treatment group (i.e., media, vehicle [0.2% DMSO], positive control inducers [multiple concentrations], and the ToxCast chemicals [multiple concentrations]) were observed and cell morphology was assessed relative to vehicle control cultures at each harvest time point (0, 6, 24, or 48 h). […] Images were evaluated at the conclusion of the study to assess changes in cell integrity and account for the effects of chemical exposure on uncharacteristic changes in concentration-dependent gene expression profiles. The results from these determinations of apparent cytotoxicity were annotated (yes/no) alongside the corresponding qNPA data for reference.At the conclusion of each treatment period, hepatocyte cultures (96-well) were washed with 1 volume of HBSS, lysed by addition of 25 ul ArrayPlate lysis buffer (HTG, Tucson, AZ), and 70 ul/well of Denaturation Oil, denatured by incubation at 95C for 10 min, and frozen at approximately -70C until analysis by nuclease protection assay (qNPA) (Roberts et al., 2007). For qNPA analysis, cell lysates were thawed at 50C for approximately 30 min, qNPA probes were added, and samples were incubated at 95C for 10 min to begin the detection process by denaturing the target RNA, dissociating the duplexes and secondary structure hybridization. At the conclusion of the hybridization period, S1 nuclease reagent was added to each sample to digest all nonprotected nucleotides at 50C for 60-90 min. […]
For `CCCCC(O)(Cn1cncn1)c1ccc(Cl)cc1Cl` (stereo not given), the compound was called inactive. Regarding `CC(C)=CC1C(C(=O)OCc2coc(Cc3ccccc3)c2)C1(C)C` (stereo not given), the compound was classed as inactive. In the case of `CCOC(=O)C(C)OC(=O)c1cc(Oc2ccc(C(F)(F)F)cc2Cl)ccc1[N+](=O)[O-]` (stereo not given), the concentration at half-maximal activity (AC50) is 4.03 µM (active). Regarding `CCOP(=S)(OCC)Oc1nc(Cl)n(C(C)C)n1`, the AC50 is 0.466 µM (active). The same measure, in the same setting: the figure for `CCOP(=O)(OCC)Oc1nc(Cl)c(Cl)cc1Cl` is 9.77 µM (active). In the case of `COCc1cnc(C2=NC(C)(C(C)C)C(=O)N2)c(C(=O)O)c1` (stereo not given), the compound was called inactive. The same measure, in the same setting: the entry for `O=C(O)c1c(Cl)ccc2cc(Cl)cnc12` is “inactive”. As to `CC(C)(C)C(=O)C(Oc1ccc(Cl)cc1)n1cncn1` (stereo not given), the AC50 is 0.434 µM (active). Still for that read-out and setting: as for `CC1(C)C(C(=O)OC(C#N)c2cccc(Oc3ccccc3)c2)C1(C)C` (stereo not given), the figure is 3.71 µM (active). Consider `N#CN=C1SCCN1Cc1ccc(Cl)nc1`, for which the compound was called inactive.

As for `Clc1nc(Cl)nc(Nc2ccccc2Cl)n1`, the call was inactive. Still for that read-out and setting: the entry for `CO/N=C(/C1=NOCCO1)c1ccccc1Oc1ncnc(Oc2ccccc2Cl)c1F` is “inactive”; for `COCC(C)N(C(=O)CCl)c1c(C)csc1C` (stereo not given) it is “inactive”. `CC1(C)CON(Cc2ccccc2Cl)C1=O`: the AC50 is 1.89 µM (active).

Regarding `N#Cc1c(Cl)cccc1Cl`, the compound was classed as inactive.

As for `CCNP(=S)(OC)O/C(C)=C/C(=O)OC(C)C` (stereo not given), the half-maximal activity concentration (AC50) was 1.9 µM (active). Turning to `COc1cc(Cl)c(OC)cc1Cl`, the compound was classed as inactive. Still for that read-out and setting: the entry for `CS(=O)(=O)c1ccc(C(=O)C2C(=O)CCCC2=O)c([N+](=O)[O-])c1` is “inactive”. With `CC(C)Nc1nc(Cl)nc(NC(C)C)n1`, the AC50 is 20 µM (active). With `COP(=S)(OC)Oc1ccc([N+](=O)[O-])c(C)c1`, the compound was called inactive. The same measure, in the same setting: as for `CCSC(=O)N1CCCCCC1`, the entry is “inactive”; as for `Cc1cnc(C2=NC(C)(C(C)C)C(=O)N2)c(C(=O)O)c1` (stereo not given), “inactive”; as for `CSC(=O)c1c(C(F)F)nc(C(F)(F)F)c(C(=O)SC)c1CC(C)C`, “inactive”. On the same count and under the same terms, as for `Clc1cccc(C(Cl)(Cl)Cl)n1`, the entry is “inactive”; as for `CCCCOCN(C(=O)CCl)c1c(CC)cccc1CC`, “inactive”; as for `CC(C)N1C(=O)N(c2ccccc2)CSC1=NC(C)(C)C`, “inactive”.

With `COc1ccc(-c2ccccc2)cc1NNC(=O)OC(C)C`, the compound was classed as inactive. Still for that read-out and setting: as for `O=c1n(Cl)c(=O)n(Cl)c(=O)n1Cl`, the entry is “inactive”. Same read-out and setting: the entry for `COC(=O)NS(=O)(=O)c1ccc(N)cc1` is “inactive”.

On to `COC(=O)N(C(=O)N1CO[C@@]2(C(=O)OC)Cc3cc(Cl)ccc3C2=N1)c1ccc(OC(F)(F)F)cc1`, for which the AC50 was 1.21 µM (active).

As to `COC(=O)NC(=S)Nc1ccccc1NC(=S)NC(=O)OC`, the outcome was inactive. The same measure, in the same setting: the entry for `CCCN(CC)CC1COC2(CCC(C(C)(C)C)CC2)O1` (stereo not given) is “inactive”; for `CC(C)NC(=O)N1CC(=O)N(c2cc(Cl)cc(Cl)c2)C1=O` it is “inactive”. Regarding `COP(=S)(OC)SCn1nnc2ccccc2c1=O`, the AC50 was 0.975 µM (active).

On to `CC1(C)CCC(=Cc2ccc(Cl)cc2)C1(O)Cn1cncn1` (stereo not given), for which the compound was called inactive.

As to `CCOc1nc(C(Cl)(Cl)Cl)ns1`, the outcome was inactive. In the case of `Cc1nc(N(C)C)nc(OC(=O)N(C)C)c1C`, the AC50 is 5.6 µM (active). Consider `CCCCC(C#N)(Cn1cncn1)c1ccc(Cl)cc1` (stereo not given), for which the AC50 was 2.99 µM (active).

As for `CCOc1cc(C(C)(C)C)ccc1C1COC(c2c(F)cccc2F)=N1` (stereo not given), the AC50 was 4.26 µM (active). With `Cc1cc(C)nc(Nc2ccccc2)n1`, the compound was classed as inactive.

By AC50 is commonly meant the concentration at which the activity in the assay is half-maximal.
